# Source: PubChem BioAssay (NCATS)
# Records with an inconclusive call do not appear. Activity calls are given as the source filed them. Unless noted, calls come from the whole dose curve; as a rule, active = well fitted curve in the direction sought with a large enough effect; inconclusive = small, poorly fitted or top-dose-only effect, or another doubt; inactive = no such curve, though single readings can be large; an effect the other way counts as inactive or inconclusive.
# What was measured:
# [1] = target: Estrogen receptor (Homo sapiens) (UniProt P03372); test: qHTS assay for small molecule antagonists of estrogen receptor alpha signaling (AID 588513; active = well fitted curve in the direction sought with a large enough effect in the signal ratio, with a control signal flat, not every such curve was filed as active; the % refers to the signal ratio; note: % is set by controls: 0 for no effect and ±100 for the full control effect)
# In short: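 ER-alpha-UAS-bla GripTite HEK 293 cells in medium with 2% charcoal/dextran-treated FBS were preincubated 4 h at 37 C, dosed with compound (1:2 titration), stimulated with 0.5nM 17-beta-estradiol for 18 h, then read by CCF4 beta-lactamase fluorescence.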
# [2] = target: Peroxisome proliferator-activated receptor gamma (Homo sapiens) (UniProt P37231); test: qHTS assay for small molecule agonists of peroxisome proliferator-activated receptor gamma signaling (AID 588536; active = well fitted curve in the direction sought with a large enough effect in the signal ratio, with a control signal flat, not every such curve was filed as active; the % refers to the signal ratio;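 note: 0% = DMSO basal wells and 100% = rosiglitazone at 2 µM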)
# In short: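 Cells were plated and held 6–6.5 h at 37 C, then compounds were added as a titration series. After a further 16 h, CCF4 dye was loaded for 2 h at room temperature and emission at 460/530 nm recorded.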
# [3] = target: Peroxisome proliferator-activated receptor gamma (Homo sapiens) (UniProt P37231); test: qHTS assay for small molecule antagonists of peroxisome proliferator-activated receptor gamma signaling (AID 588537; active = well fitted inhibition curve with a large enough effect in the signal ratio, with a control signal flat, not every such curve was filed as active; the % refers to the signal ratio;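 note: reporter cells co-stimulated with 50 nM rosiglitazone agonist during compound treatment; % of control where 0% means no effect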)
# In short: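 Compounds are tested as concentration series for inhibition of rosiglitazone-driven (50 nM) reporter expression in GeneBLAzer PPAR-gamma-UAS-bla HEK293 cells. After 16 h at 37 C, CCF4 substrate is added for 2 h at room temperature and blue/green fluorescence is measured.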
# [4] = target: Vitamin D3 receptor (Homo sapiens) (UniProt P11473); test: qHTS assay for small molecule agonists of vitamin D receptor signaling (AID 588543; calls by dose curve;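 note: 0% = DMSO basal and 100% = reference agonist control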)
# In short: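 GeneBLAzer VDR-UAS-bla HEK293T cells in 2% charcoal-stripped FBS medium were dosed with compound titrations for 16 h at 37 °C; CCF4 β-lactamase readout (405 nm ex, 460/530 nm em). EC50 and efficacy from Hill fits, normalized to 50 nM calcitriol (100%) and DMSO (0%).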
# [5] = target: Thyroid hormone receptor beta (Homo sapiens) (UniProt P10828); test: qHTS assay for small molecule agonists of thyroid hormone receptor beta signaling (AID 588545; calls by dose curve;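 note: 0% = DMSO only and 100% = 10 nM T3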)
# In short: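 TR-UAS-bla-GripTite HEK 293 cells in medium with 2% charcoal/dextran FBS, 0.1 mM NEAA and 1 mM sodium pyruvate were treated with titrated compounds for 18 hrs at 37 C. Beta-lactamase reporter was read with CCF4 dye (ex 405, em 460/530 nm); EC50 from Hill fits.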
# [6] = qHTS assay for small molecule antagonists of retinoid X receptor alpha signaling (AID 588546; active = well fitted inhibition curve with a large enough effect in the signal ratio, with a control signal flat, not every such curve was filed as active; the % refers to the signal ratio;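 note: cells stimulated with 9-cis-retinoic acid as agonist; % is set by controls: 0 for no effect and ±100 for the full control effect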); conditions: HEK293T RXRa-UAS-bla, beta-lactamase ratio, antagonist mode; measured here: W530 green channel, cytotoxicity proxy
# In short: (§1)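 Beta-lactamase reporter inhibition, read as CCF4 fluorescence ratio (ex 405, em 460/530 nm) after 2 h at RT. HEK293T UAS-bla cells, 2500/well, were stimulated with 9-cis-RA at 500 or 100 nM final alongside test compound for 18 h at 37 C.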
# [7] = target: Retinoic acid receptor RXR-alpha (Homo sapiens) (UniProt P19793); test: as above; conditions: HEK293T RXRa-UAS-bla, beta-lactamase ratio, antagonist mode
# In short: as §1
# [8] = target: Thyroid hormone receptor beta (Homo sapiens) (UniProt P10828); test: qHTS assay for small molecule antagonists of thyroid hormone receptor beta signaling (AID 588547; active = well fitted inhibition curve with a large enough effect in the signal ratio, with a control signal flat, not every such curve was filed as active; the % refers to the signal ratio;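 note: cells stimulated with 0.4 nM T3 agonist during compound exposure; series mostly up to about 77 µM; % is set by controls: 0 for no effect and ±100 for the full control effect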); conditions: TR-UAS-bla HEK293, beta-lactamase ratio, antagonist mode, 18 h
# In short: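 TR-UAS-bla GripTite HEK293 cells in 2% charcoal/dextran FBS medium were preincubated 4 h at 37 C, given compound (0.59 nM to 92 uM) plus 0.4 nM T3 (final) for 18 h, then CCF4 for 2 h at RT; Hill fit gave IC50.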
# [9] = qHTS assay for small molecule activators of the p53 signaling pathway (AID 651743; active = well fitted activation curve with a large enough effect in the signal ratio, not every such curve was filed as active; the % refers to the signal ratio; note: series mostly up to about 92 µM; % of control where 0% means no effect); conditions: HCT-116 p53RE-bla, beta-lactamase FRET ratio, 16 h; activation: stronger effect = higher value
# In short: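 Agonist-mode quantitative HTS in HCT-116 cells carrying a p53-response-element beta-lactamase reporter; 16 h compound treatment at 37 C, then FRET substrate loading for 2 h at room temperature and fluorescence read.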
# [10] = qHTS assay for small molecule activators of the nuclear factor-kappa B (NF-kB) signaling pathway (AID 651749; active = well fitted activation curve with a large enough effect in the signal ratio; the % refers to the signal ratio; note: series mostly up to about 77 µM; % of control where 0% means no effect); conditions: NF-kB-bla ME-180 cells, beta-lactamase FRET ratio, 16 h; activation: stronger effect = higher value
# In short: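 Human ME-180 cervical cells with an NF-kB-bla construct; compounds added via 23 nL pin transfer, DMSO as vehicle; incubation 16 hr. Reporter activity measured by FRET disruption.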
# [11] = qHTS assay for environmental chemicals that activate the Aryl hydrocarbon Receptor (AhR) signaling pathway (AID 651777); conditions: 1A2-DRE human hepatoma cells, luciferase, 24 h; activation: stronger effect = higher value; note: % of control where 0% means no effect; nearly all actives have a fitted effect of over 15% in size
# In short: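 Following a 24 hr incubation with test chemicals at 37 C and 5% CO2, 1A2-DRE human hepatoma cells received One-Glo reagent; after 30 min at room temperature, luciferase output reflected CYP1A2 induction via AhR.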
# [12] = target: Peroxisome proliferator-activated receptor alpha (Homo sapiens) (UniProt Q07869); test: qHTS assay for small molecule agonists of the peroxisome proliferator-activated receptor alpha (PPARalpha) signaling pathway (AID 651778); conditions: PathHunter PPARalpha complementation, chemiluminescence, 6 h; max response: stronger effect = higher value; note: % of control where 0% means no effect
# In short: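 Cells plated at 2,000/well and held overnight at 37 C, 5% CO2, then compound added by pin tool for 6 hr; after PathHunter detection reagent and 60 min at room temperature, chemiluminescence from enzyme complementation was read.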
# [13] = qHTS assay for small molecule agonists of the antioxidant response element (ARE) signaling pathway measured by Nrf2-dependant transcriptional activity - cell viability counter screen (AID 720653; active = well fitted curve in the direction sought with a large enough effect in the repeat runs; an effect the other way counts as inactive or inconclusive; note: % is set by controls: 0 for no effect and ±100 for the full control effect); conditions: ARE-bla HepG2 viability, CellTiter-Glo ATP luminescence, 16 h; max response: stronger effect = lower value
# In short: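 ARE-bla HepG2 cells (2,000/well) rested 5 hrs at 37C/5% CO2, then exposed to compounds in DMSO for 16 hrs. Viability was read in the same wells as intracellular ATP by luminescence, 30 min at room temperature after reagent addition.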
# [14] = qHTS assay for cell viability of HEK293 cells (AID 743288); conditions: ATP luminescence (CellTiter-Glo), 18 h; max response: stronger effect = lower value; note: % is set by controls: 0 for no effect and ±100 for the full control effect; nearly all actives have a fitted effect of over 50% in size
# In short: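 After 18 h compound exposure at 37 C, parental HEK293 cells (2,000/well) are lysed with CellTiter-Glo and luminescence is read following 30 min at room temperature.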
# [15] = qHTS assay for cell viability of the p53RE-bla HCT-116 cell line (AID 743292); note: % is set by controls: 0 for no effect and ±100 for the full control effect; nearly all actives have a fitted effect of over 55% in size
# In short: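 After plating at 4,000 cells per well and a 5 h rest at 37 C, HCT-116 cells carrying p53RE-bla received test chemicals in DMSO. Sixteen hours later at 37 C, CellTiter-Glo was added and luminescence recorded following 30 min at room temperature.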
# [16] = qHTS assay for small molecule agonists of retinoid X receptor alpha signaling (AID 588544; calls by dose curve;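 for activation: 0% = DMSO basal wells and 100% = reference agonist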); conditions: HEK293T RXRa-UAS-bla, beta-lactamase reporter, 18 h; 530 nm emission
# [17] = target: Retinoic acid receptor RXR-alpha (Homo sapiens) (UniProt P19793); test: as above
# [18] = target: Nuclear receptor subfamily 1 group I member 2 (Rattus norvegicus) (UniProt Q9R1A7); test: qHTS assay for small molecule activators of the rat pregnane X receptor (rPXR) signaling pathway (AID 651751; call rule not given here; note: 0% is about no effect); conditions: rPXR reporter cells, luciferase (One-Glo), 24 h
# [19] = qHTS assay for small molecule activators of the human pregnane X receptor (PXR) signaling pathway (AID 720659; call rule not given here; note: 0% is about no effect)
# [20] = qHTS assay for small molecule agonists of the antioxidant response element (ARE) signaling pathway measured by Nrf2-dependant transcriptional activity (AID 720636; active = well fitted curve in the direction sought with a large enough effect in the repeat runs; an effect the other way counts as inactive or inconclusive;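 note: HepG2 cells with an ARE-driven luciferase reporter; % of control where 0% means no effect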)
# In short: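 ONE-Glo luminescence, read 30 min after reagent addition at room temperature, reflected ARE reporter activity in HepG2 cells that had been incubated with compound for 16 hr at 37 C in 1% dialyzed FBS.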
# Chain of Retinoic acid receptor RXR-alpha (Homo sapiens) (P19793 whole entry, looked up): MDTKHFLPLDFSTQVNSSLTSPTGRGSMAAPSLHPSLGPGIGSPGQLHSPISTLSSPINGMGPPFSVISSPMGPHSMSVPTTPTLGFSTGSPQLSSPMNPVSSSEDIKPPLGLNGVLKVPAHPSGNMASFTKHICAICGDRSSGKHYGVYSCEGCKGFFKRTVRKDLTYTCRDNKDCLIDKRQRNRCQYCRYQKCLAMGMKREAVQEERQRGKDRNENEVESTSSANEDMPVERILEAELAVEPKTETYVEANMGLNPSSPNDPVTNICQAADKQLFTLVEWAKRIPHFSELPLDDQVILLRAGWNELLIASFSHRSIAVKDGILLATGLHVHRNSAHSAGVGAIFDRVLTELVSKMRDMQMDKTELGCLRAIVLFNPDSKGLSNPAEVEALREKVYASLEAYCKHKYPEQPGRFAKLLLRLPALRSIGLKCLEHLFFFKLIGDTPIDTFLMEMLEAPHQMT
# Chain of Vitamin D3 receptor (Homo sapiens) (P11473 whole entry, looked up): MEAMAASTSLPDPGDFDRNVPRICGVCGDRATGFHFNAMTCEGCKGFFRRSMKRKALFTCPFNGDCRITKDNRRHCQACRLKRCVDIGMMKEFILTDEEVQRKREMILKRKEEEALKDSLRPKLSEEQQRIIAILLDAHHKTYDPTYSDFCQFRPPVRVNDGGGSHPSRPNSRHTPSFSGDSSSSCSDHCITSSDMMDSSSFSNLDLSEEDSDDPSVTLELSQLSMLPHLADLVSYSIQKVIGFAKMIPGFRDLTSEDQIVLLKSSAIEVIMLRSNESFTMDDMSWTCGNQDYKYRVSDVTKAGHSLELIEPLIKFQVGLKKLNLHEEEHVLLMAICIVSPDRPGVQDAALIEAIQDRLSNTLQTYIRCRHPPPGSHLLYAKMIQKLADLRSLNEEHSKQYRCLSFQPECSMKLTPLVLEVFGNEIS
# Chain of Peroxisome proliferator-activated receptor gamma (Homo sapiens) (P37231 whole entry, looked up): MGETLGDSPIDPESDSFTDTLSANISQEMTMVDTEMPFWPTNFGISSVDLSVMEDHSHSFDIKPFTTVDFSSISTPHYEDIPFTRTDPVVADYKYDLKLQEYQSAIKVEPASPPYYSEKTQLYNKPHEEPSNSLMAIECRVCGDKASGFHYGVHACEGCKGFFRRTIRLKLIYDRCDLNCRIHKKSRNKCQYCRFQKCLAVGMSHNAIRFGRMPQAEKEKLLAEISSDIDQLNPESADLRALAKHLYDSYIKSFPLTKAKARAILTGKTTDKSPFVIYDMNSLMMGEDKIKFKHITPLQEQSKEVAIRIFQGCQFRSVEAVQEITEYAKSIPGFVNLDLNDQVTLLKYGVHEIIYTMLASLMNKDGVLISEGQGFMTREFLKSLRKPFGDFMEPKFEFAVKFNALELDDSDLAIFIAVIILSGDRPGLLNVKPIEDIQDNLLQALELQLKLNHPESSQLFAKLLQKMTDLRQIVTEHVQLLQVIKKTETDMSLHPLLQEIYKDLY
# Chain of Peroxisome proliferator-activated receptor alpha (Homo sapiens) (Q07869 whole entry, looked up): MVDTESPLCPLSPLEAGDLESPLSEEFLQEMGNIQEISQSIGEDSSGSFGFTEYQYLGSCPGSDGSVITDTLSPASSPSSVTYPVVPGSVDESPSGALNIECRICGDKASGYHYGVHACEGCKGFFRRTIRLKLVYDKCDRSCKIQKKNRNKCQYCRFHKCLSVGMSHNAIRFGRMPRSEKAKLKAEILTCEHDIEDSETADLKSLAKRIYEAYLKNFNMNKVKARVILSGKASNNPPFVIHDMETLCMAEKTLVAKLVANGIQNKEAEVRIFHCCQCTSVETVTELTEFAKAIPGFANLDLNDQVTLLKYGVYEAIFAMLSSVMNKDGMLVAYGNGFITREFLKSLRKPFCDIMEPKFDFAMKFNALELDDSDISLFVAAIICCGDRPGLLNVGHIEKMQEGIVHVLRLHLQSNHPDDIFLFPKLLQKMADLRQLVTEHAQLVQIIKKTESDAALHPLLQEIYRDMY
# Chain of Estrogen receptor (Homo sapiens) (P03372 whole entry, looked up): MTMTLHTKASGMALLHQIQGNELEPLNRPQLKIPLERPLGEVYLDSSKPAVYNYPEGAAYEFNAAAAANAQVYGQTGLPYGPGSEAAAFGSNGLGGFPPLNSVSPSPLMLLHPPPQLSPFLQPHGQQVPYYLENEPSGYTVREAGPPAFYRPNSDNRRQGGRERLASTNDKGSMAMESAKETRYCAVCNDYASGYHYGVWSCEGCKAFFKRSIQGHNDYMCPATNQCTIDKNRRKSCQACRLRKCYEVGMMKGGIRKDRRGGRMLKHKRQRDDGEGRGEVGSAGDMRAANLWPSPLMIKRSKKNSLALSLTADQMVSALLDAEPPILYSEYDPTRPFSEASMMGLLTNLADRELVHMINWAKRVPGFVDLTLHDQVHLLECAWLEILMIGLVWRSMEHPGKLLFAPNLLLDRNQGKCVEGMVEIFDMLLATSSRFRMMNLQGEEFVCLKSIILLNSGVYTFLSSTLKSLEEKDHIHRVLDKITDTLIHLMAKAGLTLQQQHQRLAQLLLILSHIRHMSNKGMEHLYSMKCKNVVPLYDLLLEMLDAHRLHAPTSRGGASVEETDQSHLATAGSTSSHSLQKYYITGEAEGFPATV
# Chain of Nuclear receptor subfamily 1 group I member 2 (Rattus norvegicus) (Q9R1A7 whole entry, looked up): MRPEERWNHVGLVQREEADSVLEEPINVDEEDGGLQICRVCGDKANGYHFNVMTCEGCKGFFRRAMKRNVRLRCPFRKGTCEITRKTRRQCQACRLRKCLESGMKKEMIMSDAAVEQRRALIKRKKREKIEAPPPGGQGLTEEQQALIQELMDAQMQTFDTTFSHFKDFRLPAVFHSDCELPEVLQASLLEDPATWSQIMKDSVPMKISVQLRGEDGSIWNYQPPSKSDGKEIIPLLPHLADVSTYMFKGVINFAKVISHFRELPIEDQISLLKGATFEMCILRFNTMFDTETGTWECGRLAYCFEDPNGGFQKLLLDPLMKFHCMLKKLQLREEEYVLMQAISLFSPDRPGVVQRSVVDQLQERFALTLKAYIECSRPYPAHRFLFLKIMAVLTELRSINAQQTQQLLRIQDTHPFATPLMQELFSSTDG
# Chain of Thyroid hormone receptor beta (Homo sapiens) (P10828 whole entry, looked up): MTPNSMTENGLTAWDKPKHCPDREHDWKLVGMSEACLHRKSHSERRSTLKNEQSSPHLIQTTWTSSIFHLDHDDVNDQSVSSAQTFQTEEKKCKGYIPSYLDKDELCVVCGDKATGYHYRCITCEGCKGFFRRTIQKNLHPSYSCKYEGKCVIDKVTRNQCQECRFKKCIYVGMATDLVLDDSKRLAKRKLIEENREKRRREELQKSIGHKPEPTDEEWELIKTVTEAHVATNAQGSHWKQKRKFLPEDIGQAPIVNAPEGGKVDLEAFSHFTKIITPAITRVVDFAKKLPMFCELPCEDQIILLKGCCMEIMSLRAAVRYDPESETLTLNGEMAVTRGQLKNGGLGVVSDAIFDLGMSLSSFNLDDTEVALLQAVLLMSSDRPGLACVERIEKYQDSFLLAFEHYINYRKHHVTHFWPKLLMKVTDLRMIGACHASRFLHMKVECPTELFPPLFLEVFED
Compound,Potency [1],outcome [2],Potency [3],outcome [4],Potency [5],max response [6],max response [7],activity change % (negative = inhibition) [8],activation [9],activation [10],activation [11],max response [12],max response [13],max response [14],Potency [15],max response [16],Potency [17],max response [18],outcome [19],Potency [20]
c1ccc(OCCOc2ccccc2)cc1,inactive,inactive,inactive,inactive,inactive,-12.8%,-10.1% (inactive),5.59% (inactive),2.08% (inactive),-1.28% (inactive),8.39% (inactive),0.31% (inactive),-8.94% (inactive),-4.78% (inactive),inactive,,,,,
O=C(OCCOCCOC(=O)c1ccccc1)c1ccccc1,inactive,inactive,inactive,inactive,inactive,-7.11%,4.89% (inactive),0.94% (inactive),0.877% (inactive),0.298% (inactive),1.92% (inactive),-0.375% (inactive),-6.77% (inactive),-9.08% (inactive),inactive,-16.7%,inactive,2.6% (inactive),inactive,
CC1(C)C(=O)N(Cl)C(=O)N1Cl,inactive,inactive,inactive,inactive,inactive,1.31%,-12.2% (inactive),-0.904% (inactive),-0.829% (inactive),,0.743% (inactive),-0.353% (inactive),-14.6% (inactive),-4.37% (inactive),inactive,-24.2%,inactive,-0.522% (inactive),inactive,inactive
CC(C)c1cccc(C(C)C)c1,inactive,inactive,,inactive,,-3.77%,-4.2% (inactive),-5.42% (inactive),,-0.667% (inactive),2.18% (inactive),-1.99% (inactive),-8.28% (inactive),-5.18% (inactive),inactive,-9.24%,inactive,-1.81% (inactive),inactive,
CC(C)(C)c1n[nH]c(=O)n(N)c1=O,inactive,inactive,inactive,inactive,inactive,-5.34%,-3.59% (inactive),0.427% (inactive),1.96% (inactive),0.103% (inactive),-0.927% (inactive),0.89% (inactive),-8.89% (inactive),-15.1% (inactive),inactive,-20%,inactive,8.96% (inactive),inactive,inactive
COC(=O)c1ccccc1S(=O)(=O)NC(=O)Nc1nc(OC(F)F)cc(OC(F)F)n1,inactive,inactive,inactive,inactive,,-7.16%,-2.35% (inactive),,-4.45% (inactive),-2.94% (inactive),-0.662% (inactive),-0.141% (inactive),4.57% (inactive),0.401% (inactive),inactive,-18.6%,inactive,1.81% (inactive),inactive,inactive
CC1(C)CC(N)CC(C)(CN)C1 (stereo not given),inactive,inactive,,,inactive,-12.5%,4.46% (inactive),,-1.29% (inactive),-0.653% (inactive),,-3.48% (inactive),,-2.22% (inactive),inactive,-8.73%,inactive,-2.15% (inactive),inactive,inactive
Cc1ccc(C(C)(C)C)c(O)c1,inactive,inactive,inactive,inactive,inactive,-16%,-3.16% (inactive),,-4.17% (inactive),0.363% (inactive),1.48% (inactive),-0.656% (inactive),6.52% (inactive),-6.81% (inactive),inactive,-12.1%,inactive,1.73% (inactive),,inactive
CC(C)(C)c1ccc(O)c(C(C)(C)C)c1,inactive,inactive,inactive,inactive,inactive,-6.68%,-3.49% (inactive),5.44% (inactive),1.63% (inactive),-1.75% (inactive),0.859% (inactive),8.37% (inactive),,-8.41% (inactive),inactive,-10.9%,inactive,6.32% (inactive),,
COc1ccc(OC)c(OC)c1,inactive,inactive,inactive,inactive,inactive,-10%,2.37% (inactive),7.13% (inactive),-1.46% (inactive),,0.552% (inactive),0.14% (inactive),,-1.79% (inactive),,-0.39%,inactive,3.06% (inactive),inactive,
CC1(C)C(=O)NC(=O)N1CO,inactive,inactive,inactive,inactive,inactive,-6.79%,-4.89% (inactive),,-0.511% (inactive),-2.55% (inactive),1.93% (inactive),-1.57% (inactive),,-2.85% (inactive),inactive,-10.3%,inactive,1.33% (inactive),inactive,
